# Test results taken from publication PMC11062922 (Nature Chemical Biology, 2023).
# pIC50: −log10 of the molar value. Read-outs that look alike come from different tables or passages of the source.
# Assays:
# AAK1 = test system: AAK1; parameters: species or system human, MV4-11 + K-562 + COLO205 + SK-N-BE2 + OVCAR-8; settings: read-out: apparent Kd, n = 1
# BMP2K = test system: BMP2K; parameters: species or system human, MV4-11 + K-562 + COLO205 + SK-N-BE2 + OVCAR-8; settings: read-out: apparent Kd, n = 1
# CSNK2A1;CSNK2A3 = test system: CSNK2A1;CSNK2A3; parameters: species or system human, MV4-11 + K-562 + COLO205 + SK-N-BE2 + OVCAR-8; settings: read-out: apparent Kd, n = 1
# CSNK2A2 = test system: CSNK2A2; parameters: species or system human, MV4-11 + K-562 + COLO205 + SK-N-BE2 + OVCAR-8; settings: read-out: apparent Kd, n = 1
# FLT4 = test system: FLT4; parameters: species or system human, MV4-11 + K-562 + COLO205 + SK-N-BE2 + OVCAR-8; settings: read-out: apparent Kd, n = 1
# RET = test system: RET; parameters: species or system human, MV4-11 + K-562 + COLO205 + SK-N-BE2 + OVCAR-8; settings: read-out: apparent Kd, n = 1
# PKN3 [1] = test system: PKN3; parameters: species or system human, MV4-11 + K-562 + COLO205 + SK-N-BE2 + OVCAR-8; settings: read-out: apparent Kd, n = 1;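 for pIC50: NanoBRET target engagement in HEK293T cells transiently expressing full-length PKN3 with C-terminal NanoLuc, displacement of fluorescent tracer K5 (500 nM), BRET read after 2 h equilibration at 37 °C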
# PKN3 [2] = settings: hek293t cells
# CLK1 = test system: CLK1; parameters: species or system human, MV4-11 + K-562 + COLO205 + SK-N-BE2 + OVCAR-8; settings: read-out: apparent Kd, n = 1
# CLK4 = test system: CLK4; parameters: species or system human, MV4-11 + K-562 + COLO205 + SK-N-BE2 + OVCAR-8; settings: read-out: apparent Kd; compound concentrations:100 nM and 1000 nM (sheet 'Samples'); n = 1
# GAK = test system: GAK; parameters: species or system human, MV4-11 + K-562 + COLO205 + SK-N-BE2 + OVCAR-8; settings: read-out: apparent Kd, n = 1
# GSK3A = test system: GSK3A; parameters: species or system human, MV4-11 + K-562 + COLO205 + SK-N-BE2 + OVCAR-8; settings: read-out: apparent Kd, n = 1
# GSK3B = test system: GSK3B; parameters: species or system human, MV4-11 + K-562 + COLO205 + SK-N-BE2 + OVCAR-8; settings: read-out: apparent Kd, n = 1
# MELK = test system: MELK; parameters: species or system human, MV4-11 + K-562 + COLO205 + SK-N-BE2 + OVCAR-8; settings: read-out: apparent Kd, n = 1
# NUAK1 = test system: NUAK1; parameters: species or system human, MV4-11 + K-562 + COLO205 + SK-N-BE2 + OVCAR-8; settings: read-out: apparent Kd, n = 1
# PAK4 = test system: PAK4; parameters: species or system human, MV4-11 + K-562 + COLO205 + SK-N-BE2 + OVCAR-8; settings: read-out: apparent Kd, n = 1
# PKN1 = test system: PKN1; parameters: species or system human, MV4-11 + K-562 + COLO205 + SK-N-BE2 + OVCAR-8; settings: read-out: apparent Kd, n = 1
# PRKAG1 = test system: PRKAG1; parameters: species or system human, MV4-11 + K-562 + COLO205 + SK-N-BE2 + OVCAR-8; settings: read-out: apparent Kd, n = 1
# Q6ZSR9 = Q6ZSR9 (human, UniProt Q6ZSR9); parameters: species or system MV4-11 + K-562 + COLO205 + SK-N-BE2 + OVCAR-8; settings: read-out: apparent Kd, n = 1
# Sequence of Q6ZSR9 (Q6ZSR9 whole entry, looked up): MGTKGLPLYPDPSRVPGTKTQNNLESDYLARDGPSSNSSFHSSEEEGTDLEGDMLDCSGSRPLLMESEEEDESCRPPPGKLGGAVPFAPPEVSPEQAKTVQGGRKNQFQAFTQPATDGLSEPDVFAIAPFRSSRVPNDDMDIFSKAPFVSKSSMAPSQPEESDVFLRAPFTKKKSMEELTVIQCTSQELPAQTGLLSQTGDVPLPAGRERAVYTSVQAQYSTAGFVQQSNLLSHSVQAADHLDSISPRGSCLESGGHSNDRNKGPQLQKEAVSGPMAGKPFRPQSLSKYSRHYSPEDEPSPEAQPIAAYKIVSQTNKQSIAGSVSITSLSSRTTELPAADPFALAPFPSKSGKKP
# SIK2 = test system: SIK2; parameters: species or system human, MV4-11 + K-562 + COLO205 + SK-N-BE2 + OVCAR-8; settings: read-out: apparent Kd, n = 1
# [3] = compound concentrations:100 nM and 1000 nM (sheet 'Samples')
structure (smiles),measurement,setting,value
Cc1ccc(Nc2ccnc(Nc3ccc4c(c3)CS(=O)(=O)C4)n2)cc1O.Cl [GW579362A],potency estimated from few doses,"AAK1; compound concentrations: 100 nM and 1000 nM (sheet 'Samples'), CATDS: 3.1485270896706399E-2",1060 nM
same,potency estimated from few doses,"BMP2K; compound concentrations: 100 nM and 1000 nM (sheet 'Samples'), CATDS: 2.75119720973705E-2",1640 nM
same,potency estimated from few doses,"CSNK2A1;CSNK2A3; compound concentrations: 100 nM and 1000 nM (sheet 'Samples'), CATDS: 3.1042037667094801E-2",1100 nM
same,potency estimated from few doses,"CSNK2A2; compound concentrations: 100 nM and 1000 nM (sheet 'Samples'), CATDS: 3.7509924473465302E-2",666 nM
same,potency estimated from few doses,"FLT4; compound concentrations: 100 nM and 1000 nM (sheet 'Samples'), CATDS: 3.6167271282575603E-2",729 nM
same,potency estimated from few doses,"RET; compound concentrations: 100 nM and 1000 nM (sheet 'Samples'), CATDS: 5.0599670871917801E-2",349 nM
Cc1cccc(-c2nc(Nc3ccncc3)c3sccc3n2)n1 [GW869641X],potency estimated from few doses,PKN3 [1]; [3],97.8 nM
same,pIC50,"PKN3 [2]; read-out: Average, SD, n = 3",5.80
same,pIC50,PKN3 [2]; read-out: Rep 1,5.38
same,pIC50,PKN3 [2]; read-out: Rep 2,6.33
same,pIC50,PKN3 [2]; read-out: Rep 4,7.06
Cl.Cl.NCC(C(=O)Nc1cc(Br)c(-c2ccnc3[nH]ccc23)s1)c1ccccc1.NCC(C(=O)Nc1cc(Br)c(-c2ccnc3[nH]ccc23)s1)c1ccccc1 (stereo not drawn) [GSK1269851A],potency estimated from few doses,AAK1; [3],84.4 nM
same,potency estimated from few doses,BMP2K; [3],126 nM
same,potency estimated from few doses,CLK1; [3],449 nM
same,potency estimated from few doses,CLK4,1070 nM
same,potency estimated from few doses,CSNK2A1;CSNK2A3; [3],861 nM
same,potency estimated from few doses,CSNK2A2; [3],1130 nM
same,potency estimated from few doses,FLT4; [3],1230 nM
same,potency estimated from few doses,GAK; [3],63 nM
same,potency estimated from few doses,GSK3A; [3],109 nM
same,potency estimated from few doses,GSK3B; [3],417 nM
same,potency estimated from few doses,MELK; [3],2320 nM
same,potency estimated from few doses,NUAK1; [3],1200 nM
same,potency estimated from few doses,PAK4; [3],736 nM
same,potency estimated from few doses,PKN1; [3],1330 nM
same,potency estimated from few doses,PKN3 [1]; [3],863 nM
same,potency estimated from few doses,PRKAG1; [3],416 nM
same,potency estimated from few doses,Q6ZSR9; [3],54.4 nM
same,potency estimated from few doses,RET; [3],539 nM
same,potency estimated from few doses,SIK2; [3],751 nM
CCOC(=O)N1CCC(n2cnc(-c3ccc(F)cc3)c2-c2ccnc(N)n2)CC1 [SB-219952],potency estimated from few doses,"AAK1; compound concentrations: 100 nM and 1000 nM (sheet 'Samples'), CATDS: 1.33097974797153E-2",454 nM
same,potency estimated from few doses,"BMP2K; compound concentrations: 100 nM and 1000 nM (sheet 'Samples'), CATDS: 1.0000193686827899E-2",867 nM
same,potency estimated from few doses,"CLK1; compound concentrations: 100 nM and 1000 nM (sheet 'Samples'), CATDS: 1.18597213826205E-2",578 nM
same,potency estimated from few doses,"CSNK2A1;CSNK2A3; compound concentrations: 100 nM and 1000 nM (sheet 'Samples'), CATDS: 1.2357704080210899E-2",529 nM
same,potency estimated from few doses,"CSNK2A2; compound concentrations: 100 nM and 1000 nM (sheet 'Samples'), CATDS: 1.08103941261705E-2",715 nM
same,potency estimated from few doses,"FLT4; compound concentrations: 100 nM and 1000 nM (sheet 'Samples'), CATDS: 1.0948126782386601E-2",694 nM
same,potency estimated from few doses,"GAK; compound concentrations: 100 nM and 1000 nM (sheet 'Samples'), CATDS: 1.8528073728162099E-2",245 nM
same,potency estimated from few doses,"GSK3A; compound concentrations: 100 nM and 1000 nM (sheet 'Samples'), CATDS: 1.9129432777521899E-2",232 nM
same,potency estimated from few doses,"GSK3B; compound concentrations: 100 nM and 1000 nM (sheet 'Samples'), CATDS: 1.5651651675632799E-2",331 nM
same,potency estimated from few doses,"MELK; compound concentrations: 100 nM and 1000 nM (sheet 'Samples'), CATDS: 7.6939005676200604E-3",1970 nM
same,potency estimated from few doses,"NUAK1; compound concentrations: 100 nM and 1000 nM (sheet 'Samples'), CATDS: 9.2511282375558092E-3",1070 nM
same,potency estimated from few doses,"PAK4; compound concentrations: 100 nM and 1000 nM (sheet 'Samples'), CATDS: 1.1415940389083201E-2",630 nM
same,potency estimated from few doses,"PKN1; compound concentrations: 100 nM and 1000 nM (sheet 'Samples'), CATDS: 1.0348059231995501E-2",795 nM
same,potency estimated from few doses,"PKN3 [1]; compound concentrations: 100 nM and 1000 nM (sheet 'Samples'), CATDS: 9.8185291638943593E-3",909 nM
same,potency estimated from few doses,"PRKAG1; compound concentrations: 100 nM and 1000 nM (sheet 'Samples'), CATDS: 1.03550294618252E-2",794 nM
same,potency estimated from few doses,"Q6ZSR9; compound concentrations: 100 nM and 1000 nM (sheet 'Samples'), CATDS: 1.30827275923428E-2",470 nM
same,potency estimated from few doses,"RET; compound concentrations: 100 nM and 1000 nM (sheet 'Samples'), CATDS: 1.35684167881036E-2",436 nM
same,potency estimated from few doses,"SIK2; compound concentrations: 100 nM and 1000 nM (sheet 'Samples'), CATDS: 1.0490419954407099E-2",769 nM
